Data taken from PubChem BioAssay (EPA / NIEHS).
Activity calls are given as the source filed them. Rule for the calls: active = hit-call score of the fitted dose curve at least 0.9, where 1 is the maximum; inactive = score below 0.9.

target: Transcriptional activator Myb (Homo sapiens) (UniProt P10242); experiment: ATG_Myb_CIS: Attagene CIS-FACTORIAL HepG2 Assay for human Myeloblastosis (Myb) Proto-Oncogene Transcription Factor (AID 2282986); conditions: HepG2 Attagene CIS-FACTORIAL Myb reporter transcription; actives raise or lower the signal
Sequence (P10242 whole entry, looked up): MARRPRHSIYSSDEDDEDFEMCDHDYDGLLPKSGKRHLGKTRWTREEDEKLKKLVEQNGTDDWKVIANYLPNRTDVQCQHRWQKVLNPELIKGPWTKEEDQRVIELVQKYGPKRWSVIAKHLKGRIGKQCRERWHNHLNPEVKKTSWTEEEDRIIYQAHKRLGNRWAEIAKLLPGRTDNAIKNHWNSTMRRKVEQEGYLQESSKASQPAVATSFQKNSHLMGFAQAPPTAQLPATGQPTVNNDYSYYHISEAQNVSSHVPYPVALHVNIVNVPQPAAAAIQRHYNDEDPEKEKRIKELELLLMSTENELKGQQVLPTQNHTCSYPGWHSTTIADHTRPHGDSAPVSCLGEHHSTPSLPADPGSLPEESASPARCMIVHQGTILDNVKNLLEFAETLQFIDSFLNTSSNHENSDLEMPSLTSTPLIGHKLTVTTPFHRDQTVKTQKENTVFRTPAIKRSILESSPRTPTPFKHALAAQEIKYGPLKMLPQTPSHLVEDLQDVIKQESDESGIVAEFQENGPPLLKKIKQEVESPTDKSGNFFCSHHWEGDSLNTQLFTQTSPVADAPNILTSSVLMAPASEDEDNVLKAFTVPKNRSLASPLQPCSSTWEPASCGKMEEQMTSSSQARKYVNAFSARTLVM
Outline: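 Multiplexed cis-reporter system in HepG2: transient transfection, 24 h treatment, mRNA readout by RT-PCR and capillary electrophoresis. Both increases and decreases are scored versus DMSO negative control.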

outcome, inactive:
C=CC(C)C#N (stereo not drawn), CCCCC(CC)COC(=O)c1ccc(O)cc1 (stereo not drawn), CC(C)(C)OC(=O)c1ccc(O)cc1, COc1cc(Cl)c(OC)cc1N, CN(C)CCOc1ccc(/C(=C(/CCCl)c2ccccc2)c2ccccc2)cc1, O=[N+]([O-])c1ccc(O)cc1C(F)(F)F, COC(=O)c1ccc(OC)cc1, CC(=O)O[C@H]1C[C@@H]2CC[C@@]1(C)C2(C)C, O=C(Nc1ccc2c(c1)Cc1ccccc1-2)C(F)(F)F, NCC1CCCC(CN)C1 (stereo not drawn), CCCCCCCCSCCO, CCCCCCC(O)CCCCCCCCCCC(=O)O (stereo not drawn), CC1C2CC(CC2C2CCCC(O)C2)C1(C)C (stereo not drawn), CCCCCCCCCCCC(=O)OC[C@@H](O)[C@H]1OC[C@H](O)[C@H]1O, CCc1cc(C(C)(C)C)c(O)c(C(C)(C)C)c1, C=CC(C)(O)CCC=C(C)C (stereo not drawn), CCOC(=O)CN, CCC1(c2ccccc2)C(=O)NCNC1=O, CCc1cc(Cc2cc(CC)cc(C(C)(C)C)c2O)c(O)c(C(C)(C)C)c1, CC1(C)C(=O)N(Cl)C(=O)N1Br, Cc1cc(C)nc(NS(=O)(=O)c2ccc(N)cc2)n1, Cc1cc(=O)oc2cc(N(C)C)ccc12, CSc1c(Cl)c(Cl)c(Cl)c(Cl)c1Cl, C=C1CC[C@H](O)C/C1=C/C=C1\CCC[C@]2(C)[C@@H]([C@H](C)/C=C/[C@H](C)C(C)C)CC[C@@H]12, IC(I)I, CC1(C)O[C@@H]2C[C@H]3[C@@H]4CCC5=CC(=O)C=C[C@]5(C)[C@@]4(F)[C@@H](O)C[C@]3(C)[C@]2(C(=O)CO)O1, O=C(Nc1ccc([N+](=O)[O-])cc1)Nc1ccc([N+](=O)[O-])cc1 (tested in a mixture with another compound), Cc1ccc(S(=O)(=O)Oc2ccc(N=Nc3ccc(-c4ccc(N=Nc5c(O)ccc6cc(S(=O)(=O)O)cc(S(=O)(=O)O)c56)c(C)c4)cc3C)cc2)cc1, CCCCCCCCCCCCN1CCCCCC1=O, CC1(C)C2=CCCC(C)(C)[C@]23CC[C@H]1C3, CCCCCCC(C)Nc1ccc(Nc2ccccc2)cc1 (stereo not drawn), CCOC(=O)c1ccc(N)cc1, CC(C=O)Cc1ccc(C(C)(C)C)cc1 (stereo not drawn)
